# PubChem BioAssay (NCATS)
# Results filed as inconclusive are left out. Activity calls are given as the source filed them. Calls come from the whole dose curve; as a rule, active = well fitted curve in the direction sought with a large enough effect; inconclusive = small, poorly fitted or top-dose-only effect, or another doubt; inactive = no such curve, though single readings can be large or run the other way.
# Test: qHTS Assay for Identifying Gametocytocidal Compounds (AID 743244);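 note: actives lower the fluorescent signal which means gametocytes are killed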
# Details: P. falciparum 3D7 stage III-V gametocytes, alamarBlue, 72 h; max response: stronger effect = lower value
# Description: Malaria cases and deaths have dropped 50% in 29 countries since 2000 due to the combined effects of long-lasting insecticidal bednets, indoor residual spraying, and artemisinin-based combination therapies (ACTs). This success has raised hopes for malaria eradication and consequently stimulated interest in developing new reagents that block gametocyte transmission such as novel and safe gametocytocidal drugs. However, previous drug development efforts have focused primarily on the asexual parasites that cause symptoms, but not malaria transmission. Consequently, patients can remain infectious for weeks after the clearance of asexual parasites and clinical symptoms. To be transmitted from person to person via a mosquito, the parasites must switch from asexual to sexual development and produce male and female gametocytes. Malaria gametocytes consist of five stages (I, II, III, IV and V). The late stage gametocytes (III, IV and V) are difficult to be cultured in vitro and the long lifespan of mature gametocytes allows them being transmitted from host to mosquitoes unless they are completely eliminated by gametocytocidal agents. To identify gametocytocidal compounds which are capable of killing late stage P. falciparum gametocytes, a high throughput gametocyte viability assay was employed. This assay uses oxidoreduction indicator, alamarBlue, as a general measure of metabolic activity of gametocytes. Within live cells, the nonfluorescent resazurin is reduced to resorufin, a bright red fluorescence dye. Fluorescence decreases upon treatment of gametocytocidal compounds. P. falciparum gametocyte (3D7 strain) was used in this study.
# The 1536-well gametocycidal viability assay was based on the previous method of Tanaka et al. Stage III-V gametocytes were tested against three compound libraries, including 4265 compounds from NCGC pharmaceutical collection, 400 from Malaria Box library, and 550 from an internal collection of kinase inhibitors. Briefly, 2.5 ul/well incomplete medium was dispensed into each well of 1,536-well plates using the Multidrop Combi followed by 23 nl compound transferring using the NX-TR Pintool (WAKO Scientific Solutions, San Diego, CA). Then, 2.5 ul/well of gametocytes was dispensed with a seeding density of 20,000 cells/well using the Multidrop Combi. The assay plates were incubated for 72 h at 37C with 5% CO2. After addition of 5 ul/well of 2X AlamarBlue dye (Life Technologies, cat. no. DAL1100), the plates were incubated for 24 h at 37C with 5% CO2 and then were read in a fluorescence detection mode (Ex = 525 nm, Em = 598 nm) on a ViewLux plate reader (PerkinElmer).
# % is set by controls: 0 for no effect and ±100 for the full control effect.
row,Structure (SMILES),max response
1,N#CC(C#N)=C(N)/C(C#N)=C/c1ccc(O)cc1,11.4% (inactive)
2,O=C(O)/C=C/c1cnc[nH]1,8.66% (inactive)
3,Cc1ccc2c(c1)C(N1CCN(C)CC1)=Nc1cccnc1N2,23% (inactive)
4,COc1ccc(-c2cc3ncc(C)n3c(Nc3ncccc3C(N)=O)n2)cc1OC,12.4% (inactive)
5,CCc1ccc2c(-c3cccc(Cl)c3)nc(=O)n(CC)c2n1,15.8% (inactive)
6,Clc1nccc2c1ccc1ccccc12,7.1% (inactive)
7,Cc1nc(N=Nc2ccc(S(=O)(=O)O)cc2S(=O)(=O)O)c(COP(=O)(O)O)c(C=O)c1O,14.8% (inactive)
8,Cn1c(=O)c2[nH]c(C3CCCC3)nc2n(C)c1=O,9.69% (inactive)
9,CN1CCN(c2nc3cc(C(F)(F)F)ccc3n3cccc23)CC1,14.6% (inactive)
10,COc1ccccc1N1CCN(CCCCN2C(=O)c3ccccc3C2=O)CC1,10.1% (inactive)
11,O=C(O)c1ccccc1Nc1cccc(OCc2ccc3ccccc3n2)c1,1.28% (inactive)
12,CCCc1c(OCCCOc2ccc(OCC(=O)O)cc2)ccc(C(C)=O)c1O,1.52% (inactive)
13,C#CC(N)CCC(=O)O (stereo not given),8.18% (inactive)
14,O=c1cc(-c2ccccc2)[nH]c2nc(Cl)ccc12,-6.09% (inactive)
15,N=C(N)c1ccc(N)cc1,-4.7% (inactive)
16,O=C(O)C1=CC(=C(c2ccc(O)c(C(=O)O)c2)c2ccc(O)c(C(=O)O)c2)C=CC1=O,21.2% (inactive)
17,NC/C=C\C(=O)O,7.58% (inactive)
18,c1ccc(C(NCCNC(c2ccccc2)c2ccccc2)c2ccccc2)cc1,-2.86% (inactive)
19,CC(=O)SC1CC2=CC(=O)CC[C@]2(C)C2CC[C@@]3(C)C(CC[C@@]34CCC(=O)O4)C12 (stereo not given in full),7.64% (inactive)
20,CCCC(=O)NCCc1c2n(c3ccc(OC)cc13)CCCc1ccccc1-2,19.4% (inactive)

row,Structure (SMILES),max response
1,NOCC(=O)O,-2.42% (inactive)
2,C=CC1(C)CC(=O)C2(O)C(C)(O1)C(OC(C)=O)C(O)C1C(C)(C)CCC(O)C12C (stereo not given),15.4% (inactive)
3,N=C(N)c1ccccc1,17.2% (inactive)
4,CC#CCOC(=O)c1c(C)nc2sc3c(c2c1N)CCC(O)C3 (stereo not given),-7.3% (inactive)
5,CC(=O)/C(C)=N/O,-4.63% (inactive)
6,OC[C@H]1O[C@H](n2cnc3c(N[C@H]4CCC[C@@H]4O)ncnc32)[C@H](O)[C@@H]1O,20.9% (inactive)
7,CCCCCC(O)CCCC(=O)O (stereo not given),-4.98% (inactive)
8,O=C(O)CCC(=O)N1CCCC1C(=O)O (stereo not given),-8.08% (inactive)
9,C[C@@]1(C2CCCC2)Cc2cc(OCC(=O)O)c(Cl)c(Cl)c2C1=O,33.9% (inactive)
10,NC(=O)CC[C@H](N)C(=O)O,-4.4% (inactive)
11,Cc1cc(Cn2cnc3c2C[C@@H](C(=O)O)N(C(=O)C(c2ccccc2)c2ccccc2)C3)ccc1N,-5.22% (inactive)
12,C[C@@H](NCCc1ccc(O)cc1)[C@@H](O)c1ccc(O)cc1,2.62% (inactive)
13,CSc1nc(N)c2ncn([C@@H]3O[C@H](COP(=O)(O)OP(=O)(O)O)C(O)[C@H]3O)c2n1 (stereo not given in full),18.1% (inactive)
14,CC(N)=NCCCC[C@@H](N)C(=O)O,25.1% (inactive)
15,O=c1[nH]c2ccccc2c2ccccc12,36% (inactive)
16,CCC(=O)N1CCN(C(=O)c2ccccc2)CC1,9.08% (inactive)
17,CCCC[C@@]1(C2CCCC2)Cc2cc(OCC(=O)O)c(Cl)c(Cl)c2C1=O,8.17% (inactive)
18,C=C(C)C1CC=C(C(=O)O)CC1 (stereo not given),19.6% (inactive)
19,Cn1ccnc1,14.7% (inactive)
20,CCCCCCCCCC[Si](C)(C)CCC(=O)NC(Cc1ccc(C)cc1)c1ccccc1 (stereo not given),13.6% (inactive)
